This is part of a sample that, as a whole, favours compounds with a hit. Of some 79,000 tested, about 15% had one in any assay. Values without a mark were called inactive. Calls of active or inactive are those of the source. Rule as the data show it: active = growth inhibition above about 70%; inactive = the rest.

A short description of test [1]: NCI Yeast Anticancer Drug Screen. Data for the rad50 strain (AID 155).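 Also: 0% = growth of vehicle-only cultures of the same strain.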 The note with it: S. cerevisiae rad50 strain growth inhibition, hits give high values; at 50.0 µM unless noted. Summed up:
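Readout: growth inhibition relative to vehicle-treated cultures. Compound exposure was carried out in a genetically defined yeast strain deficient in DNA damage repair.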

Test [2] in a line: NCI Yeast Anticancer Drug Screen. Data for the mec2-1 strain (AID 157). The conditions noted are these: S. cerevisiae mec2-1 strain, hits give high values; at 50.0 µM unless noted. The gist of the method:
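Mutant yeast (mec2-1) grown with compound; growth inhibition relative to vehicle control reported.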

Test [3] can be described thus: NCI Yeast Anticancer Drug Screen. Data for the sgs1 mgt1 strain (AID 161).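 Also: 0% = growth of cultures given vehicle only.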 The conditions noted are these: S. cerevisiae sgs1 mgt1 strain, hits give high values; at 50.0 µM unless noted. The gist of the method: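 Yeast cells carrying a defined DNA-repair defect were exposed to test compounds. Growth inhibition was measured relative to vehicle-treated controls.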
Test [4] in a line: NCI Yeast Anticancer Drug Screen. Data for the cln2 rad14 strain (AID 165).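 Also: 0% = growth equal to vehicle treated cultures.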 The conditions noted are these: S. cerevisiae cln2 rad14 strain, hits give high values; at 50.0 µM unless noted. Summed up: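 Readout is yeast growth inhibition versus vehicle-treated controls, using a strain with cln2 and rad14 alterations exposed to compound.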
Test [5] is described as follows: NCI Yeast Anticancer Drug Screen. Data for the bub3 strain (AID 167). The conditions noted are these: S. cerevisiae bub3 mutant strain, hits give high values; at 50.0 µM unless noted. The gist of the method:
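Readout: yeast growth inhibition, expressed relative to vehicle-only wells. The test organism is a mutant strain from a panel with lesions in DNA repair or checkpoint genes.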

Test [6] is described as follows: NCI Yeast Anticancer Drug Screen. Data for the mlh1 rad18 strain (AID 175). The conditions noted are these: S. cerevisiae mlh1 rad18 strain growth inhibition, hits give high values; at 50.0 µM unless noted. Summed up:
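Genetically defined yeast (DNA repair-deficient) exposed to compounds; growth inhibition determined relative to vehicle.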

Regarding `Cc1c(N(C)CN(C)c2c(C)n(C)n(-c3ccccc3)c2=O)c(=O)n(-c2ccccc2)n1C`, the growth inhibition is -13.2% in test [1]; -27.4% in test [2]; -15.7% in test [3]; 3.25% in test [4]; -12.9% in test [5]; -18% in test [6].

Consider `OCCN/N=C/c1ccncc1`, for which the growth inhibition in test [1] was -4.35%; in test [2], -52.2%; in test [3], -20.2%; in test [4], 15.2%; in test [5] it was -14.3%; in test [6] it was 23.8%.

Take `NC(=O)C(=Cn1c(=S)[nH]c2ccc([N+](=O)[O-])cc21)C(N)=O`: the growth inhibition in test [1] is -10%; in test [2] it was -40.9%; in test [3] it was -9.9%; in test [4] it was 11.7%; in test [5] it was -22.6%; in test [6] it was 31.9%.

Turning to `COc1ccc(-c2cccc(C(=O)O)c2C(=O)O)cc1OC`, the growth inhibition in test [1] is 6.1%; in test [2], 20.8%; in test [3], 0.4%; in test [4], -17.2%; in test [5], -7.4%; in test [6], -10.1%.

For the compound `OC(c1ccc(Cl)cc1)c1ccccn1` (configuration not stated), the growth inhibition in test [1] was 1.7%; in test [2] it was -9%; in test [3], -7.3%; in test [4] it was -17%; in test [5], -18.9%; in test [6], -8.75%.

Consider `C=C(c1ccccc1)C1ON(C)CCc2cc(OC)c(OC)cc21` (configuration not stated), for which the growth inhibition in test [1] was 3.65%; in test [2] it was 15.4%; in test [3] it was 14.3%; in test [4] it was 5.85%; in test [5], 33.6%; in test [6] it was 5.45%.

Turning to `O=C(O)/C(Cc1cn[nH]n1)=N\O`, the growth inhibition is -20.3% in test [1]; -29.9% in test [2]; -51.7% in test [3]; -77% in test [4]; -39.4% in test [5]; -32% in test [6].

Take `COc1ccc2[nH]c3cc4c(=O)c5cc(OC)ccc5[nH]c4cc3c(=O)c2c1`: the growth inhibition in test [1] is -31.6%; in test [2], -15.8%; in test [3] it was -6.2%; in test [4], 5.05%; in test [5], -2.9%; in test [6] it was -37.6%.

For `COC(=O)Cc1cc(C)n(C)c(=O)c1CN1C(=O)c2ccccc2C1=O`, the growth inhibition in test [1] is 10.6%; in test [2], -10.9%; in test [3], 5.4%; in test [4], 12.4%; in test [5], -11.2%; in test [6], 20.8%.

For the compound `CC(C)N(CCO)CC(O)Cn1cnc2ncnc(N)c21` (configuration not stated), the growth inhibition was 2.15% in test [1]; -10.8% in test [2]; -24.9% in test [3]; 6.7% in test [4]; -28.4% in test [5]; 4.45% in test [6].

`Cc1ccccc1NS(=O)(=O)N1CCCCC1`: the growth inhibition in test [1] was -11.8%; in test [2] it was -24.4%; in test [3] it was -4.3%; in test [4] it was 18.9%; in test [5], 22.1%; in test [6] it was -5.65%.

Consider `O=Cc1c2cnc(c1O)CSCc1ccc(cc1)CSC2`, for which the growth inhibition is 9.55% in test [1]; 8.45% in test [2]; 9.35% in test [3]; -11.7% in test [4]; -2.9% in test [5]; 23.5% in test [6].

In the case of `Clc1ccc(/C=N\OCc2ccc(Cl)c(Cl)c2)cc1Cl`, the growth inhibition in test [1] is -9.85%; in test [2] it was -13.1%; in test [3], 2.1%; in test [4], -17.9%; in test [5] it was -4.85%; in test [6], -5.25%.

As for `COc1cc(CC(C(=O)O)C(C)C(=O)c2ccc3c(c2)OCO3)cc(OC)c1OC` (configuration not stated), the growth inhibition in test [1] was -4.75%; in test [2], 0.1%; in test [3] it was -11.9%; in test [4], -24.6%; in test [5] it was -10.4%; in test [6], -15.8%.

On to `C=C1c2nc3ccccc3n2C=C(c2ccc(C)cc2)N1c1ccc(C)cc1`, for which the growth inhibition in test [1] was 24.6%; in test [2] it was 18%; in test [3], 16.2%; in test [4], 25%; in test [5], 11.2%; in test [6], 29.8%.

As for `Cc1ccc(C(=O)C[n+]2ccc3ccccc3c2)c(O)c1`, the growth inhibition was -17.1% in test [1]; -17.9% in test [2]; -20.2% in test [3]; -51.9% in test [4]; -14.3% in test [5]; 1.25% in test [6].

Regarding `CC(Oc1c(Cl)cc(Cl)cc1Cl)C(=O)O` (configuration not stated), the growth inhibition was -13.7% in test [1]; -51.8% in test [2]; -8.6% in test [3]; 12.8% in test [4]; -34.9% in test [5]; -15.8% in test [6].

Regarding `CCCCC(O)CCC` (configuration not stated), the growth inhibition in test [1] was -30.4%; in test [2] it was -52.4%; in test [3] it was -24.8%; in test [4] it was 4.85%; in test [5], -48.7%; in test [6], -33.5%.

For `C#CCN(N=O)C(=O)NCCCCC(NC(C)=O)C(=O)NCc1ccccc1` (configuration not stated), the growth inhibition in test [1] is 3.4%; in test [2], -16.9%; in test [3], -16.9%; in test [4], 5%; in test [5], -16.2%; in test [6], -15.1%.

Turning to `O=C1NC(=O)C2(CCCC2)N1`, the growth inhibition was -9.4% in test [1]; 8.05% in test [2]; 2.8% in test [3]; -74% in test [4]; 7.45% in test [5]; -37.9% in test [6].

With `CCN(CC)CCOC(=O)c1cc2ccccc2s1`, the growth inhibition is 23.2% in test [1]; 8.85% in test [2]; 13.1% in test [3]; 2.85% in test [4]; -1.35% in test [5]; 10.4% in test [6].

In the case of `COc1cccc(N(CN2CC=CC2=O)C(C)=O)c1`, the growth inhibition in test [1] is -1.65%; in test [2], 6.3%; in test [3], 10.6%; in test [4], 18.6%; in test [5], -16.8%; in test [6], -44.3%.

For the compound `NC(Cc1ccc2nc3c4ccccc4c(=O)cc-3oc2c1)C(=O)O` (configuration not stated), the growth inhibition was -23.4% in test [1]; -40.9% in test [2]; -14.6% in test [3]; 19.3% in test [4]; 10.1% in test [5]; -13.7% in test [6].

Consider `CCCCSc1ncnc2nc[nH]c12`, for which the growth inhibition in test [1] was -38%; in test [2], -15.4%; in test [3], -9.05%; in test [4] it was -21.4%; in test [5], -7.45%; in test [6], -15.7%.

Consider `Cc1cccc(NC(=O)c2ccc(Cl)cc2Cl)c1`, for which the growth inhibition in test [1] was 9.1%; in test [2] it was 14.1%; in test [3] it was 6.8%; in test [4], 13.6%; in test [5] it was 21.3%; in test [6], 22.2%.

In the case of `CC(=O)OC1COC(N2C(=O)C(=O)c3c(C)cc(Cl)nc32)C(OC(C)=O)C1OC(C)=O` (configuration not stated), the growth inhibition was -22.6% in test [1]; -15.7% in test [2]; -22.4% in test [3]; -24.1% in test [4]; -24.1% in test [5]; -8.3% in test [6].

In the case of `Cc1ccc(NC(=S)N2CCCC(C)C2)cc1C` (configuration not stated), the growth inhibition in test [1] was -1.15%; in test [2], -9.85%; in test [3], 6.15%; in test [4] it was -7.3%; in test [5], 6.15%; in test [6], -23.6%.

For `O=C1OCCOCCOCCOCCOC(=O)c2cccc1n2`, the growth inhibition in test [1] was -10.2%; in test [2], 6.65%; in test [3], 12.6%; in test [4], 17.1%; in test [5], 5.2%; in test [6] it was 7.2%.

As for `CN(C)CCCNC(=O)N/N=C/c1ccccc1`, the growth inhibition in test [1] was 13.9%; in test [2], -13.8%; in test [3], -13.8%; in test [4], -6.3%; in test [5], -39.7%; in test [6], -21.1%.

`CCN(CC)Cc1cc(O)ccc1NCCCNc1ccnc2cc(Cl)ccc12`: the growth inhibition in test [1] was 49.4%; in test [2], 11.1%; in test [3], 40.1%; in test [4], 16.4%; in test [5] it was -7.05%; in test [6] it was 12.1%.

As to `CCCCCC[P+](c1ccccc1)(c1ccccc1)c1ccccc1`, the growth inhibition in test [1] is 97.7% (active); in test [2], 98.4% (active); in test [3], 98% (active); in test [4], 95% (active); in test [5] it was 96.1% (active); in test [6], 97.8% (active).

With `Cc1ccc(/C=C2\NC(=S)NC2=O)cc1`, the growth inhibition in test [1] was -0.15%; in test [2], -18.9%; in test [3], -1.9%; in test [4] it was -21.4%; in test [5], -23.4%; in test [6], -41.4%.

Take `Cc1nc2ccccc2c2ccc([N+](=O)[O-])cc12`: the growth inhibition in test [1] is 13.5%; in test [2], 4.45%; in test [3], 0.25%; in test [4], -31.1%; in test [5], -4.6%; in test [6] it was 12.3%.

For the compound `Nn1c(NNC(=O)C(=O)Nc2cc(Cl)c(Cl)cc2Cl)n[nH]c1=S`, the growth inhibition is -6.05% in test [1]; -16.1% in test [2]; -6.45% in test [3]; 23.8% in test [4]; 19.2% in test [5]; 1.4% in test [6].

For `FC(F)(F)COP1(OCC(F)(F)F)=NP(OCC(F)(F)F)(OCC(F)(F)F)=NP(OCC(F)(F)F)(OCC(F)(F)F)=N1`, the growth inhibition was -1.2% in test [1]; 14.3% in test [2]; -5.15% in test [3]; -4.55% in test [4]; -3.45% in test [5]; 6.8% in test [6].

For the compound `CCCCCCCC/C=C\CCCCCCCC(=O)NN`, the growth inhibition in test [1] was -7.85%; in test [2], 0.15%; in test [3] it was -4.25%; in test [4], -76%; in test [5], -2.7%; in test [6], -12.8%.

For `C=CC(=O)Nc1ccccc1`, the growth inhibition in test [1] is 16.4%; in test [2], -8.05%; in test [3] it was 8.25%; in test [4] it was -8.35%; in test [5], -10%; in test [6] it was 5.55%.
